“And” between values parts separate entries of the source, which are not always exact repeats. Equal values may be shown once. Results filed as inconclusive are left out. Where a call stands in place of a potency, no number is given. Some structures have more than one record in an assay (separate samples or runs), and their calls can disagree. The source made the active and inactive calls. Unless noted, the call rests on the fitted dose curve; in most records, active means well fitted curve in the direction sought with a large enough effect; inconclusive means small, poorly fitted or top-dose-only effect, or another doubt; inactive means no such curve, though single readings can be large; an effect the other way counts as inactive or inconclusive.
Key:
[1] = Primary qHTS for small molecule stabilizers of the endoplasmic reticulum resident proteome: Secreted ER Calcium Modulated Protein (SERCaMP) assay (AID 1508630); settings: SH-SY5Y GLuc-SERCaMP (Gaussia luciferase released on ER calcium loss) secretion, thapsigargin, luminescence; series mostly up to 38.4 µM
Outline: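 The SH-SY5Y reporter protocol was run at 3 concentrations up to 38.3 uM (primary) or 11 concentrations (follow-up): 16 h compound, 100 nM thapsigargin for 4 h, then extracellular luciferase luminescence.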

[2] = A High-Content qHTS Against Drug Library for the Identification of Small Molecules that Inhibit DYT1 Early Onset Primary Dystonia-Associated Cell Pathology (AID 1645839; calls by dose curve); settings: HEK293 Flp-In EGFP-delE TorsinA, punctate imaging, 48 h; series mostly up to 46.1 µM
Outline: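 High-content imaging quantified EGFP-TorsinA mislocalization in HEK293-derived cells inducibly expressing DYT1 mutant torsinA, after 48 h exposure to compound given together with tetracycline induction. Cell count served as a toxicity channel alongside %pathology.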

[3] = target: Cytochrome P450 2D6 (Homo sapiens) (UniProt P10635); experiment: Cytochrome P450 family 2 subfamily D member 6 (CYP2D6) small molecule antagonists: luciferase biochemical (cell-free) qHTS assay (AID 1645840; active means well fitted curve in the direction sought with a large enough effect in the repeat runs; an effect the other way counts as inactive or inconclusive; further: nearly all actives have a fitted effect of over 55% in size; further: potency means the concentration at half of the fitted maximal effect); settings: P450-Glo CYP2D6 enzyme, luciferin luminescence, 1 h; series mostly up to 57.4 µM
Outline: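 P450-Glo CYP2D6 system: proluciferin substrate converted by enzyme to luciferin, read by luminescence proportional to activity. Enzyme-substrate mix with compound 10 min at room temperature, then NADPH regeneration 1 h before detection reagent.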

Papain (Carica papaya) = Papain (Carica papaya) (UniProt P00784); experiment: Primary qHTS assay for inhibitors of the protease papain (AID 1645873); settings: papain Z-FR-AMC cleavage, AMC fluorescence; series mostly up to 49.8 µM;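 further: papain turnover of Z-FR-AMC read as the AMC fluorescence gain over 10 min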
[4] = Primary qHTS for inhibitors of nuclear receptor binding SET domain protein 2 (NSD2) in an isogenic RCH-ACV NSD2 p.E1099K mutant (9B) (AID 1645876); settings: RCH-ACV NSD2 E1099K (9B) viability, CellTiter-Glo, 72 h; series mostly up to 44.9 µM; further: nearly all actives have a fitted effect of over 70% in size; further: potency means the concentration at half of the fitted maximal effect
[5] = Primary qHTS for inhibitors of nuclear receptor binding SET domain protein 2 (NSD2) in an RCH-ACV wild type WT cells (2C) (AID 1645877); settings: RCH-ACV (leukaemia line) NSD2 WT (2C) viability, CellTiter-Glo, 72 h; series mostly up to 44.9 µM; further: nearly all actives have a fitted effect of over 70% in size; further: potency means the concentration at half of the fitted maximal effect
[6] = target: Cytochrome P450 2C9 (Homo sapiens) (UniProt P11712); experiment: Cytochrome P450 family 2 subfamily C member 9 (CYP2C9) small molecule antagonists: luciferase biochemical (cell-free) qHTS assay (AID 1645842; active means well fitted curve in the direction sought with a large enough effect in the repeat runs; an effect the other way counts as inactive or inconclusive; further: nearly all actives have a fitted effect of over 55% in size; further: potency means the concentration at half of the fitted maximal effect); settings: P450-Glo CYP2C9 enzyme assay, luciferin luminescence; series mostly up to 57.4 µM
Outline: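 P450-Glo CYP2C9 system: proluciferin substrate with enzyme in mix containing 0.4% BSA, 10 min at room temperature, then NADPH regeneration solution added and incubated 1 h at 37C. Detection reagent stopped reaction; luminescence read after 20 min as RLU.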

[7] = target: N-terminal Xaa-Pro-Lys N-methyltransferase 1 (Homo sapiens) (UniProt Q9BV86); experiment: Confirmatory qHTS for Inhibitors of N-terminal methyltransferase 1 (NTMT1): MTaseGlo Assay (AID 1645874); settings: NTMT1 enzyme, MTase-Glo SAH luminescence; series mostly up to 100 µM;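 further: luminescence from SAH made as NTMT1 methylates SPKRIA peptide using SAM; nearly all actives have a fitted effect of over 65% in size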
Outline: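 Enzyme mix (125 nM NTMT1, 100 uM SAM) + compound, 15 min RT; + 1 uM SPKRIA, 30 min RT, dark; MTase-Glo reagent 30 min, detection solution 30 min; luminescence. % inhibition vs no-enzyme/DMSO controls, 4-parameter Hill fit.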

Chain of Cytochrome P450 2C9 (Homo sapiens) (P11712 whole entry, looked up): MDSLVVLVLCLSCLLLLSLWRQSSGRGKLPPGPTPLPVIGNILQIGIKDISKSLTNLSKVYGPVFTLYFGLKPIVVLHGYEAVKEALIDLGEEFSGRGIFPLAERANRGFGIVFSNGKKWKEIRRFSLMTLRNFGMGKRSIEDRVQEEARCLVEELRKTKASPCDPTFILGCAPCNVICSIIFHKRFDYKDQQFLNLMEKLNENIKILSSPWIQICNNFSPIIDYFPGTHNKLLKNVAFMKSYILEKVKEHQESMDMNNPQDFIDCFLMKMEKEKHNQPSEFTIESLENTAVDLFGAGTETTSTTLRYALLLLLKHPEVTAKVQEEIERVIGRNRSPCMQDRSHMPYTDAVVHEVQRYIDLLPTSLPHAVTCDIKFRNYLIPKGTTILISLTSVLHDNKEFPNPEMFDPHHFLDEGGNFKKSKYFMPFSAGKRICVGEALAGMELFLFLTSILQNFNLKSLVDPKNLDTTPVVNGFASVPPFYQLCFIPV
Chain of Cytochrome P450 2D6 (Homo sapiens) (P10635 whole entry, looked up): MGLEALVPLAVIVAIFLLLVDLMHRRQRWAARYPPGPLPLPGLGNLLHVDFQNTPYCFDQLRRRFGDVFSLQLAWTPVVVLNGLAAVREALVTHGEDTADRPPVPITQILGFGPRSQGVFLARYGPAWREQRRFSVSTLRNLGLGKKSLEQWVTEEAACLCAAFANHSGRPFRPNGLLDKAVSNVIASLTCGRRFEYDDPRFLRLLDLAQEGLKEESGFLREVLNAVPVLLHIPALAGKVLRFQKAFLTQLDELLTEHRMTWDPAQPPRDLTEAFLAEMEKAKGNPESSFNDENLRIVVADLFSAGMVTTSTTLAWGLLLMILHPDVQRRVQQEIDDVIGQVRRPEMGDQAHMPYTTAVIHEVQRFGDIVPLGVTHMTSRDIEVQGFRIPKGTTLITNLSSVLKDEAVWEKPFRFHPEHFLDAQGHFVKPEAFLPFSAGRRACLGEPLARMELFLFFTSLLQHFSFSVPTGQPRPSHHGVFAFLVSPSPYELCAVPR
Chain of Papain (Carica papaya) (P00784 whole entry, looked up, the tested form may be a part): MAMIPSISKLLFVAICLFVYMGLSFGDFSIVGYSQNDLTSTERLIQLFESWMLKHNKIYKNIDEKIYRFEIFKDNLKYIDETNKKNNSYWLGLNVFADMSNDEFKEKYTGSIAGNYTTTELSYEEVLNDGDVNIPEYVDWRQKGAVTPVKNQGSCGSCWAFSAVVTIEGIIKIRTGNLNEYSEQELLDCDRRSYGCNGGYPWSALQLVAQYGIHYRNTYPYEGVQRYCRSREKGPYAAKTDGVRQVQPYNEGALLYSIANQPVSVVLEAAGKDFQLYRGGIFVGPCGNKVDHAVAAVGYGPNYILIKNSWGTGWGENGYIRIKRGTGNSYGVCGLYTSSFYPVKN
Chain of N-terminal Xaa-Pro-Lys N-methyltransferase 1 (Homo sapiens) (Q9BV86 whole entry, looked up): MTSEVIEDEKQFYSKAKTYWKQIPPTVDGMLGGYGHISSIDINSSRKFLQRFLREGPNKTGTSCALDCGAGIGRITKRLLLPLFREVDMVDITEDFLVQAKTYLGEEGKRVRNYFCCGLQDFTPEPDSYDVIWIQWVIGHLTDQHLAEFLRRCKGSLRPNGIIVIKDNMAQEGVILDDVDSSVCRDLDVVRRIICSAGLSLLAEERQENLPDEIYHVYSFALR

Compound | Potency [1] | Potency [2] | Potency [3] | outcome (Papain (Carica papaya)) | Potency [4] | Potency [5] | Potency [6] | Potency [7]
CCCNC(=O)NS(=O)(=O)c1ccc(Cl)cc1 | inactive | inactive | inactive | inactive | inactive | inactive |  | 
CCOc1ccc(Nc2nc(-c3c(C)nc4ccccn34)cs2)cc1 | inactive |  | 15.1 µM (active) |  | 183 nM (active) | 183 nM (active) and inactive | 13.5 µM (active) | inactive
COc1ccccc1N1CCN(CCCNc2cc(=O)n(C)c(=O)n2C)CC1 | inactive | inactive |  | inactive | inactive | inactive | inactive | 
Clc1ccc(-c2nc3sccn3c2C=NOCc2ccc(Cl)c(Cl)c2)cc1 | inactive |  | inactive |  |  |  | 3.79 µM (active) | 
O=C1Nc2ccc(Cl)cc2C(C#CC2CC2)(C(F)(F)F)O1 (configuration not stated) | inactive |  | 16.9 µM (active) |  |  |  | 12 µM (active) | 
COCCOC(=O)C1=C(C)NC2=C(C(=O)CC(c3ccccc3OC)C2)C1c1cccc(O)c1 (configuration not stated) | inactive |  | 10.7 µM (active) |  | 4.68 µM (active) and 3.65 µM (active) | 3.72 µM (active) and 3.25 µM (active) | 1.69 µM (active) | 
CC(C)(Cc1ccc2ccccc2c1)NC[C@@H](O)COc1cccc(Cl)c1C#N | inactive |  | 0.379 µM (active) |  | 4680 nM (active) |  | 2.68 µM (active) | 
CN[C@@H](C)C(=O)N[C@H]1CN(C(=O)CC(C)C)CC[C@H]2CC[C@@H](C(=O)NC(c3ccccc3)c3ccccc3)N2C1=O | inactive |  | inactive |  | inactive | inactive | inactive | 
CCn1c(C(=O)N(C2CC2)C2CC2)cc2c3c(ncn3C)c(Nc3cc(C)n(C)n3)nc21 | inactive |  | inactive |  | 11.5 µM (active) and 16.6 µM (active) |  | 7.56 µM (active) | 
